ELG1 genotoxic: genotoxicity induction in ELG1-luciferase HEK293T cells. AID 504466. Potency, µM (series often up to 46 µM), for the others: top-dose activity change, positive = activation, most hits filed as activators. HEK293T ELG1-luciferase reporter, luminescence, 16 h. actives 1.3% (n = 330,000); also: % of control where 0% means no effect; nearly all actives have a fitted effect of over 60% in size
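Genotoxic stress is detected as increased luminescence from luciferase-tagged ELG1 in HEK293T cells, measured with ONE-Glo after a 16 hr treatment at 37 °C.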
NPC1 prom act: activates the NPC1 promoter | Huh7 NPC1 promoter luciferase reporter, 24 h | Potency, µM (doses to about 9.22 µM), for inactives: at the highest dose activation, usual class: activators | actives 2.4% (n = 320,000) | AID 485313; also: % of control where 0% means no effect; nearly all actives have a fitted effect of over 60% in size
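Quantitative HTS used a cell-based reporter: Huh7 cells stably bearing the NPC1 promoter upstream of luciferase were treated with compounds for 24 h, and promoter activation was read as luminescence.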
FLuc counter: firefly luciferase modulation, counter-screen for miR-21 project. P08659. purified FLuc, Km substrates, luminescence inhibition. Potency, µM (doses to about 57.5 µM), for the others: at the top dose activity change, negative = inhibition, usual class: inhibitors. actives 6.9% (n = 360,000);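 also: plate controls were vehicle for no effect and reference inhibitor for full effect; nearly all actives have a fitted effect of over 55% in size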
Target sequence (P08659 whole entry, looked up): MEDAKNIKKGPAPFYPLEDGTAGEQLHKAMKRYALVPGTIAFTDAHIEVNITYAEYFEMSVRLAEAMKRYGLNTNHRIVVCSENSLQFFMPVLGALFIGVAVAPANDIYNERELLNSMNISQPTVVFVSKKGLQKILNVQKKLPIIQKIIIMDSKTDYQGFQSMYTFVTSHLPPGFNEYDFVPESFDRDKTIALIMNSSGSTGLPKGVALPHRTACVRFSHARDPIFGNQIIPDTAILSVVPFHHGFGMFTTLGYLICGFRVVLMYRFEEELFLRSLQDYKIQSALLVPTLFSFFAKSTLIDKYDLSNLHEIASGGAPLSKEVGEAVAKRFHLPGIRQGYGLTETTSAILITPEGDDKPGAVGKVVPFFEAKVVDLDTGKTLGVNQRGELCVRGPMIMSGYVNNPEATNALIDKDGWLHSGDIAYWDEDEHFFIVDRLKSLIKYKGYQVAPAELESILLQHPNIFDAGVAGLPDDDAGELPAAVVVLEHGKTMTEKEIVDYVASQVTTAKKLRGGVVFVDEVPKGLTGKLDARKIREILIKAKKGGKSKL
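Purified P. pyralis luciferase (10nM final) with 10uM D-luciferin and 10uM ATP (Km levels) in 50mM Tris acetate pH 7.5, 10mM Mg acetate, 0.01% Tween-20, 0.05% BSA; qHTS 6-point titration, ~60 µM downward; luminescence read.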
Rab9 prom act: activates the Rab9 promoter | Huh7 Rab9 promoter-luciferase reporter, luminescence, 24 h | Potency, µM (top dose mostly 9.22 µM), for inactives: at the top dose activation, negative = inhibition, most hits filed as activators | actives 2.8% (n = 320,000); also: % of control where 0% means no effect; nearly all actives have a fitted effect of over 60% in size
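Promoter activation is measured as luciferase luminescence in Huh7 cells stably transfected with a Rab9 promoter–luciferase construct, following 24 h compound exposure at 37 °C and 10 min reagent incubation at ambient temperature.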
SMN2 splice enh: SMN2 splice variant enhancement. actives 2.8% (n = 210,000). Potency, µM (titrated, usually from 46.1 µM), inactives show at the top dose activity change, positive = activation, most hits filed as activators. HEK293 SMN2-luciferase splicing reporter, luminescence, 30-36 h; also: % of control where 0% means no effect; nearly all actives have a fitted effect of over 55% in size
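qHTS luciferase splicing reporter: luminescence rises when SMN2 exon 7 is included in transfected HEK293 cells. Compound exposure lasted 30-36 h at 37C, with 4.5 mM final sodium butyrate as control, followed by a ONE-Glo read.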
p53 reactivation: re-activators of mutant p53. H1299 p53-A138V BP100-luciferase reporter, luminescence, 24 h. Potency, µM (titrated, usually from 92.2 µM), inactives show at the highest dose activity change, positive = activation, usual class: activators. actives 0.063% (n = 320,000); also: % of control where 0% means no effect; nearly all actives have a fitted effect of over 45% in size
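H1299 (p53-null), stable ts p53-A138V + BP100-Luc; 1000 cells/well, Opti-MEM/10% FBS; cpd 4 pt, 1:5; 24 h, 37 deg C, 5% CO2; detection reagent 10 min RT; luminescence.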
* marks the source's active call; other numbers are inactive results; [ ] = another dose, or the depositor's remark. Rows were chosen to be rich in hits. Some 7.3% of all compounds tested hit in one or more screens of this group. Calls follow the shape of the dose curve; as a rule, active = well fitted curve in the direction sought with a large enough effect; inconclusive = small, poorly fitted or top-dose-only effect, or another doubt; inactive = no such curve, though single readings can be large; an effect the other way counts as inactive or inconclusive. Potency is read from the fitted curve at half-maximal effect.

For COc1cc(OC)cc(-c2ncc3ccccn23)c1 the results were ELG1 genotoxic 4%, NPC1 prom act 1%, FLuc counter 17µM*, Rab9 prom act 4%, SMN2 splice enh -6% and p53 reactivation -11%.
For Cc1ccccc1Nc1oc(-c2ccccc2)nc1-c1ccccc1 the results were SMN2 splice enh 0%.
For COc1ccc2oc(=O)c(C(=O)NC(C)c3ccccc3)cc2c1 (stereo unspecified) the results were ELG1 genotoxic -1%, NPC1 prom act 2%, FLuc counter -17% and Rab9 prom act inconclusive.
For O=C(NCc1ccccc1)c1cccc(Nc2nc3ccccc3n3nnnc23)c1 the results were FLuc counter -1%.
`Cc1cc(COc2ccccc2OCc2cc(C)no2)on1` gave ELG1 genotoxic -4%, NPC1 prom act 3%, FLuc counter 1%, Rab9 prom act -3%, SMN2 splice enh 1% and p53 reactivation 5%.
`Cc1ccccc1C(=O)O/N=C(\N)c1ccccc1` gave ELG1 genotoxic 1.6µM*, NPC1 prom act 3.5µM*, FLuc counter 0.17µM*, Rab9 prom act 0.79µM* and p53 reactivation 10%.
For Cc1ccccc1OCCSc1nc2ccc(NC(=O)c3cccs3)cc2s1 the results were FLuc counter -5%.
`O=c1cc2[nH]c3ccccc3c(=O)n2nc1-c1ccccc1` gave ELG1 genotoxic 13µM*, NPC1 prom act inconclusive, FLuc counter 19µM*, Rab9 prom act inconclusive, SMN2 splice enh 22% and p53 reactivation inconclusive.
For O=C(Nc1cccc(/C=C/c2ccccn2)c1)c1ccc(-n2cncn2)c([N+](=O)[O-])c1 the results were ELG1 genotoxic -42%, NPC1 prom act -3%, FLuc counter 24µM*, Rab9 prom act 18% and p53 reactivation 0%.
`CN(C)c1ccc(-c2nc(N(C)C)c3ccccc3n2)cc1` gave SMN2 splice enh -30%.
For CCOC(=O)c1cc(-c2ccc(/C=C3/C(=O)NC(=O)C(C#N)=C3C)o2)ccc1Cl the results were ELG1 genotoxic 3%, NPC1 prom act -5%, FLuc counter inconclusive, Rab9 prom act 1%, SMN2 splice enh 0% and p53 reactivation 5%.
Screening CC(=O)Nc1cccc(C(=O)N/N=C/c2ccc(F)cc2)c1 returned ELG1 genotoxic 16µM*, NPC1 prom act 2.8µM*, FLuc counter 6µM*, Rab9 prom act 1.4µM*, SMN2 splice enh 27%[1.84 µM] and p53 reactivation inconclusive.
COc1cc(-c2nc3ccc(N4CCN(C)CC4)cc3[nH]2)cc(OC)c1OC was read as ELG1 genotoxic 7.3µM*, NPC1 prom act 0%, FLuc counter 13µM*, Rab9 prom act -5%, SMN2 splice enh 16µM* and p53 reactivation 1%.
For CCc1ccc(NC(=O)C(=O)NCC(c2cccnc2)N2CCN(Cc3ccccc3)CC2)cc1 (stereo unspecified) the results were FLuc counter -7%.
Screening CCCCc1nc2cc(C(=O)NCc3ccccn3)ccc2o1 returned ELG1 genotoxic 7%, NPC1 prom act 2%, FLuc counter -10%, Rab9 prom act 12% and p53 reactivation 9%.
Screening Cc1ccc(S(=O)(=O)/C(C#N)=C/c2c[nH]c3ccccc23)cc1 returned ELG1 genotoxic -5%, NPC1 prom act -1%, FLuc counter 1%, Rab9 prom act -7%, SMN2 splice enh -6% and p53 reactivation -1%.
COc1cc(-c2nc(CN(C)C(C)c3ccncn3)c(C)o2)ccc1F (stereo unspecified) was read as ELG1 genotoxic 4%, NPC1 prom act -3%, FLuc counter -1%, Rab9 prom act -5% and p53 reactivation 1%.
For COc1ccc(-c2ccc(SCC(=O)c3ccccc3)nn2)cc1OC the results were ELG1 genotoxic -4%, NPC1 prom act -1%, FLuc counter 24µM*, Rab9 prom act 1%, SMN2 splice enh -1% and p53 reactivation -1%.
Screening Clc1ccc(-c2csc(N3CCN(c4ccccc4)CC3)n2)cc1 returned FLuc counter 2% and SMN2 splice enh -1%.
For CCOC(=O)c1cc(NC(=O)c2ccc(C)cc2)c(=O)n2c1oc1ccc(Cl)cc12 the results were FLuc counter 3% and SMN2 splice enh -3%.
For CC(=O)Nc1ccc(-c2nc3ccc(NC(C)=O)cc3o2)cc1 the results were ELG1 genotoxic inconclusive, NPC1 prom act 2.5µM*, FLuc counter inconclusive, Rab9 prom act 2µM* and p53 reactivation inconclusive.
CCC1CCCCN1C(=O)CSc1nc(N)cc(N)n1 (stereo unspecified) was read as ELG1 genotoxic -4%, NPC1 prom act -3%, FLuc counter 4%, Rab9 prom act -2%, SMN2 splice enh -10% and p53 reactivation -2%.
For COc1cc2nc(NC(=O)c3ccco3)sc(=O)c2cc1OC the results were ELG1 genotoxic -7%, NPC1 prom act -16%, FLuc counter -8%, Rab9 prom act -8% and p53 reactivation -5%.
Screening Cc1ccc(C(=O)OCC(=O)c2ccc(CC(=O)N3CCOCC3)s2)cc1C returned ELG1 genotoxic 1%, NPC1 prom act 2%, FLuc counter 24µM*, Rab9 prom act -4% and p53 reactivation 25%.
Screening Oc1ccccc1-c1nc(NCc2ccco2)c2ccccc2n1 returned ELG1 genotoxic 0%, NPC1 prom act 0%, FLuc counter 1%[2.3 µM], Rab9 prom act 1%, SMN2 splice enh 5% and p53 reactivation 10%.
`CC(C)OC(=O)CC(=O)CSc1nc2c(cc1C#N)CCCCC2` gave ELG1 genotoxic 15µM*, NPC1 prom act 14%, FLuc counter 7.6µM*, Rab9 prom act inconclusive, SMN2 splice enh inconclusive and p53 reactivation inconclusive.
CCc1ccc(S(=O)(=O)Nc2ccc(-c3nc4cccnc4s3)cc2)s1 was read as ELG1 genotoxic 15µM*, NPC1 prom act 15%, FLuc counter inconclusive, Rab9 prom act inconclusive, SMN2 splice enh 16µM* and p53 reactivation inconclusive.
`Cc1ccc2nc(-c3cccnc3SCC(=O)N3c4ccccc4CC3C)[nH]c2c1` (stereo unspecified) gave ELG1 genotoxic inconclusive, NPC1 prom act inconclusive, FLuc counter 5.4µM*, Rab9 prom act inconclusive, SMN2 splice enh 14µM* and p53 reactivation inconclusive.
COc1ccc(-c2csc(Nc3ccccn3)n2)cc1OC was read as ELG1 genotoxic 2.3µM*, NPC1 prom act 1.8µM*, FLuc counter 6.7µM*, Rab9 prom act 2µM* and p53 reactivation -27%.
NC(=O)CSc1nnnn1-c1cccc(O)c1 was read as FLuc counter -3%.
For CN(C)CCn1c(=S)[nH]c2ccccc2c1=O the results were ELG1 genotoxic 5%, NPC1 prom act 14%, FLuc counter 0%, Rab9 prom act 1%, SMN2 splice enh 11% and p53 reactivation -5%.
Screening CCC(=O)Nc1ccc2nc(C3CC3)n(Cc3ccccc3)c(=O)c2c1 returned ELG1 genotoxic 8.2µM*, NPC1 prom act inconclusive, FLuc counter inconclusive, Rab9 prom act 3.5µM*, SMN2 splice enh inconclusive and p53 reactivation 15%.
